# Hits are enriched below; roughly 2.3% of the tested compounds scored in any of these assays.
# TDP-43 yeast inh: qHTS of TDP-43 Inhibitors; TDP-43 expressing yeast growth rescue, BacTiter-Glo, 24 h; Potency, µM (top dose mostly 46.1 µM), inactives show at the highest dose growth rescue (activation), actives largely listed as activators; 410,000 compounds, 1.8% hits; note: potency is the fitted concentration of half-maximal effect; % of control where 0% means no effect; nearly all actives have a fitted effect of over 50% in size
#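 Luminescence from BacTiter-Glo reports growth of TDP-43-expressing yeast after 24 hr at 30 deg C with compound. Cells were raffinose-pregrown to mid-log, then seeded in galactose medium at OD600=0.02.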
# aSyn rescue: qHTS of alpha-syn Inhibitors | Yeast expressing alpha-synuclein, growth rescue, BacTiter-Glo, 24 h | Potency, µM (titrated, usually from 46.1 µM), without a hit: top-dose growth rescue (activation), hits mostly activators | 370,000 compounds, 0.14% hits | AID 652106, 2013; note: potency is the fitted concentration of half-maximal effect; % of control where 0% means no effect; nearly all actives have a fitted effect of over 65% in size
#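 Galactose-induced alpha-syn yeast (OD600=0.02, raffinose-pregrown) + pinned cpd, 24 hr, 30 deg C; growth by BacTiter-Glo luminescence. Growth restoration scores as activation.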
# pAkt inh: HTS Assay for Inhibitors of Akt Phophorylation: Primary Screen. Neuro2A IGF-stimulated pAkt S473 HTRF, 20 min; active compounds read low. activity change, % for hits at 50 µM. AID 651550, 2012. 360,000 compounds, 0.32% hits; in the data active = activity change below about -80%; inconclusive = mostly about -51% to -80%; note: % is set by controls: 0 for no effect and ±100 for the full control effect
#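 Neuro2A cells (4,500/well, DMEM with 0.5% FBS) were treated with compound at a single 50 µM final concentration, stimulated with 6 nM IGF for 20 min at 37 °C, and lysed. Phospho-Akt Ser473 was read by HTRF as 665/615 ratio ×10^4.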
# FUS suppressor: qHTS for Suppressors of FUS Proteinopathy: Primary screen using FUS-linked yeast assay; S. cerevisiae FUS-expressing, growth rescue, OD600, 24 h; Potency, µM (top dose mostly 76.6 µM), actives largely listed as activators; 390,000 compounds, 0.24% hits; AID 1347120, 2019;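 note: potency is the fitted concentration of half-maximal effect; plate controls were DMSO vehicle for no effect and reference control for full effect; nearly all actives have a fitted effect of over 55% in size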
#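 Yeast FUS proteinopathy model; galactose-induced FUS (2%), starting OD 0.005. Cpds in dilution series, 24hr, 30C, 99% humidity. Abs 600 nm growth. Pos ctrl CP55940 (top 92uM final); neg ctrl DMSO.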
# Abeta yeast res: qHTS for compounds that reverse cellular toxicity of Amyloid beta (A-beta) peptide in yeast: Primary Screen | yeast expressing A-beta42, growth rescue, OD600, 48 h; response scale: 0% DMSO, 100% iron-clioquinol control | Potency, µM (doses to about 46.1 µM), most hits filed as activators | 410,000 compounds, 0.063% hits | AID 1347071, 2019; note: potency is the fitted concentration of half-maximal effect; nearly all actives have a fitted effect of over 55% in size
#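 Yeast growth medium received pinned compounds, then yeast cells expressing toxic A-beta were added; plates incubated at 30 C for 48 hr. Growth read as absorbance at 600 nm, normalized to DMSO and equimolar FeCl3 plus clioquinol controls.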
# * hit, by the source's call; i = inactive; ? = inconclusive; . = no result given; [ ] = dose if it differs, or a comment. Unless noted, calls come from the whole dose curve; as a rule, active = well fitted curve in the direction sought with a large enough effect; inconclusive = small, poorly fitted or top-dose-only effect, or another doubt; inactive = no such curve, though single readings can be large; an effect the other way counts as inactive or inconclusive.
SMILES,TDP-43 yeast inh,aSyn rescue,pAkt inh,FUS suppressor,Abeta yeast res
CCC(=O)N(Cc1ccco1)c1nc(-c2ccc(OC)cc2)cs1,11%,5%,i,i,i
O=c1c(N2CCN(c3cccc(Cl)c3)CC2)csc2ccccc12,-29%,.,.,i,i
CCOc1ccc(NC(=O)CN2C(=O)CC(C)Sc3ccccc32)cc1 (centres undefined),?,3%,.,i,i
Cc1cc(-c2n[nH]c(=S)n2N=Cc2ccc(O)cc2)n[nH]1,.,.,.,i,.
COC(=O)c1ccc(NC(=O)c2cc3sccc3n2C)cc1,24%,-20%,i,i,i
CCc1ccc(CCC(=O)Nc2ccc(Br)cc2)o1,22µM*,-25%,i,i,i
Cc1nc(Nc2ccc(S(N)(=O)=O)cc2)sc1-c1ccccc1,-6%,-7%,i,i,i
CCOc1ncccc1C(=O)Nc1ccc(Cl)cc1,11µM*,-6%,i,i,i
O=C(NNC(=S)NCc1ccc(Cl)cc1)c1ccc(Br)o1,10%,1%,i,i,i
COC(=O)CN(C)C1CC(=O)N(c2ccc(Cl)cc2)C1=O (centres undefined),18µM*,2%,i,i,i
COCCNC(=O)c1cc2c3ccccc3n(C)c2s1,12%,1%,i,i,i
O=C(c1sc2cc(F)ccc2c1Cl)N1CCN(c2ccccc2)CC1,18µM*,0%,i,i,i
O=C(NC(=S)Nc1ccc(N2CCOCC2)c(Cl)c1)c1cncc(Br)c1,20µM*,-8%,i,i,i
C=CCn1c(O)c(N=NC(=S)Nc2cccc(C)c2)c2ccccc21,11µM*,?,i,.,?
CCOC(=O)Cn1c2ccc(C)cc2c2nc(C)sc21,16µM*,-8%,i,i,i
Cc1ccc2ccc(C(Nc3ccccc3)c3ccc(Cl)cc3)c(O)c2n1 (centres undefined),5.6µM*,?,i,i,16µM*
FC(F)(F)c1ccc(N2CCN(c3ncnc4c3nnn4Cc3ccccc3)CC2)nc1,-16%,2%,-86%*,i,i
Cc1ccc(C)c(Sc2ccc(NC(=O)CCl)cc2)c1,8.9µM*,17%,i,i,i
O=C(CSc1nc(-c2ccccc2)nc2c1CCCC2)c1ccc(Cl)cc1,13%,0%,.,i,i
Cc1cc(C)c(S(=O)(=O)NCCc2sc(-c3cccnc3)nc2C)c(C)c1,?,1%,.,i,i
Oc1cccc(Nc2ccccc2)c1,13µM*,13%,i,i,i
COc1ccc(C(=O)Oc2ccc(=O)n(-c3ccccc3)n2)cc1,14µM*,7%,i,i,i
CCC(=O)N1CCc2cc(CNC(=O)c3ccccc3C)ccc21,?,.,.,i,i
Cc1ccc(NC(=O)CN2C(=O)c3ccccc3Sc3ccc(C(=O)N4CCOCC4)cc32)c(Cl)c1,8%,.,.,i,i
C=CCC[C@H](Cc1ccc(F)cc1)C(=O)OC[C@@H](C)NC(=O)[C@@H](CC=C)CC(=O)N[C@@H](CO)Cc1ccccc1,20%,-3%,i,i,i
SMILES,TDP-43 yeast inh,aSyn rescue,pAkt inh,FUS suppressor,Abeta yeast res
CC1(C)CC2(CCO1)N1CC3(C)CN2CC(C)(C1)C3=O (centres undefined),3.2µM*,0%,i,.,i
CC(=O)c1cn(CC(=O)Nc2c(C)cccc2C)c2ccccc12,-1%,0%,i,i,i
CC(=O)Nc1ccc(/C=C/C(=O)c2ccc(-n3nncc3-c3ccccc3)cc2)cc1,.,7%,.,.,.
O=C(COC(=O)CCC(=O)c1ccc(Cl)cc1)NCc1ccc(F)cc1,14µM*,2%,i,i,i
CN(c1ccccc1)c1cc(Br)nc(Br)c1,14µM*,0%,i,i,i
CCC(C)c1ccc(C(C)NC(=S)NCc2ccc(F)cc2)cc1 (centres undefined),2%,-11%,i,i,3.5µM*
O=c1ccc(/C=C/c2ccccc2)nn1Cc1ccccc1,20µM*,9%,i,i,i
Cc1c(Cl)ccc2sc(N3CCN(C(=O)c4ccco4)CC3)nc12,32µM*,.,.,?,i
COC(=O)c1ccc(OCC2c3cc(OC)c(OC)cc3CCN2C(=O)C(C)C)cc1 (centres undefined),24%,-3%,.,i,i
CC(C)(C)OC(=O)NCCCCCc1nnc(SCc2ccccc2F)o1,?,6%,i,i,i
COc1cc(C(C#N)N2N=C(c3ccccc3)CC2c2ccccc2)ccc1O (centres undefined),?,7%,-113%*,i,i
CCOc1ccccc1COC(=O)c1cccc(-n2cnnn2)c1,18µM*,2%,i,i,i
CC(=O)N1CCc2c(sc3c2c(=O)n(CCc2ccccc2)c(=O)n3Cc2cccc(C)c2)C1,22µM*,.,.,i,i
CCc1ccc(OCC(=O)Nc2ccc(-c3nc4ccccc4o3)c(O)c2)cc1,8%,1%,-102%*,i,i
COc1cc(-c2coc3c(C(=O)NCc4ccccc4)cccc23)ccc1O,13µM*,4%,i,?,i
Cc1ccccc1S(=O)(=O)Nc1nc2ccccc2nc1Cl,10µM*,-10%,i,i,i
CCN(CC)c1nc(N)c2c(N)n(-c3ccccc3C)c(=S)c(C#N)c2c1C#N,13%,0%,i,28µM*,i
COc1c(Cl)cc(C(=O)NN)cc1Cl,8%,1%,i,i,i
Cc1ccc(-c2nc(N3CCN(c4ccccc4Cl)CC3)c3ccccc3n2)cc1,8%,.,.,i,i
c1ccc2c(c1)OCC(c1csc3ncnc(N4CCCC4)c13)O2 (centres undefined),22µM*,8%,i,i,i
